This is part of a sample that, as a whole, favours compounds with a hit. Of some 83,000 tested, about 20% had one in any assay.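 Negative percent growth values reflect cell death: -40 means 40% of the cells present at the start died, and -100 means all died.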 Activity calls are given as the source filed them. How the source made its calls: active means growth percent below 10; inactive means the rest.
What was measured:
Test in all cases: NCI-60 one-dose screen, 48 h (100 = growth as untreated, 0 = no growth, -100 = all killed)
Details in all cases: 10 µM unless noted
SK-MEL-2 melanoma = tested on: SK-MEL-2 melanoma
EKVX NSCLC = tested on: EKVX NSCLC
SN12C renal = tested on: SN12C renal
UO-31 renal = tested on: UO-31 renal
TK-10 renal = tested on: TK-10 renal
ACHN renal = tested on: ACHN renal
CAKI-1 renal = tested on: CAKI-1 renal
A498 renal = tested on: A498 renal
CCRF-CEM leukemia = tested on: CCRF-CEM leukemia
MOLT-4 leukemia = tested on: MOLT-4 leukemia

Measured: growth

C=C1C(=O)O[C@H]2[C@H]1CC/C(COC(=O)/C=C\C(=O)NCc1ccc(Cn3c(=O)sn(CCCCC)c3=O)cc1)=C\CC[C@@]1(C)O[C@@H]21
inactive: SK-MEL-2 melanoma 87.6% | EKVX NSCLC 98% | SN12C renal 71% | UO-31 renal 60.7% | TK-10 renal 57.4% | ACHN renal 46.9% | CAKI-1 renal 66.6% | A498 renal 100% | MOLT-4 leukemia 18%
active: CCRF-CEM leukemia 4.56%

CC1(C)N=C(N)N=C(N)N1c1ccc(CCCCc2ccccc2)c(Cl)c1
active: SK-MEL-2 melanoma 4.71% | MOLT-4 leukemia 1.8%
inactive: EKVX NSCLC 53% | SN12C renal 11% | UO-31 renal 49.5% | TK-10 renal 15.9% | ACHN renal 18.8% | CAKI-1 renal 14.1% | A498 renal 54.5% | CCRF-CEM leukemia 13.2%

COC(=O)c1c2c(c(C)[n+]([O-])c1C)C(=O)C(NCc1ccc(OC)cc1)=CC2=O
inactive: SK-MEL-2 melanoma 62.3% | EKVX NSCLC 55% | UO-31 renal 65.3% | TK-10 renal 102% | ACHN renal 40.1% | CAKI-1 renal 48.5% | A498 renal 113% | CCRF-CEM leukemia 20.7%
active: SN12C renal 0.985% | MOLT-4 leukemia 0.904%

O=C(NC(Cc1nnc2n(Cc3ccccc3)c(=O)c3c4c(sc3n12)CCCC4)c1ccccc1)c1ccccc1 (stereo not given)
inactive: SK-MEL-2 melanoma 108% | EKVX NSCLC 99.3% | SN12C renal 119% | UO-31 renal 65% | TK-10 renal 119% | ACHN renal 127% | CAKI-1 renal 101% | A498 renal 109% | CCRF-CEM leukemia 61.9% | MOLT-4 leukemia 61.2%

CC1(C)NCCC[C@]2(C)[C@H]3CC[C@H]4[C@H]5[C@H](C(=O)/C=C/c6cccnc6)CCC[C@]5(CO)CC[C@@]4(C)[C@]3(C)CC[C@@H]12
active: MOLT-4 leukemia 7.39%
inactive: SK-MEL-2 melanoma 96.9% | EKVX NSCLC 79.2% | SN12C renal 58.5% | UO-31 renal 57.8% | TK-10 renal 106% | ACHN renal 80.4% | CAKI-1 renal 47.8% | A498 renal 93.9% | CCRF-CEM leukemia 36%

N#C/C(=C\c1cn(Cc2ccccc2)c2ccccc12)C(=O)Nc1ncc(Cc2ccccc2Cl)s1
active: UO-31 renal -34.3% | TK-10 renal 6.29% | ACHN renal -58.4% | CAKI-1 renal -11.4% | A498 renal -13.3%
inactive: SK-MEL-2 melanoma 35.9% | EKVX NSCLC 28.7% | SN12C renal 18.1% | CCRF-CEM leukemia 37% | MOLT-4 leukemia 61%

CCN1CCN(C(=O)[C@]23CC[C@@H](C)[C@H](C)[C@@H]2C2=CC[C@@H]4[C@@]5(C)C/C(=C/c6cccnc6)C(=O)C(C)(C)[C@@H]5CC[C@@]4(C)[C@]2(C)CC3)CC1
active: CCRF-CEM leukemia 8.77% | MOLT-4 leukemia 2.7%
inactive: SK-MEL-2 melanoma 28.3% | EKVX NSCLC 41.5% | SN12C renal 29.6% | UO-31 renal 10.5% | TK-10 renal 43.1% | ACHN renal 20.7% | CAKI-1 renal 39.8% | A498 renal 43.8%

CCN(CC)Cc1cc(Nc2ccnc3cc(Cl)ccc23)ccc1O
inactive: SK-MEL-2 melanoma 111% | EKVX NSCLC 68.5% | SN12C renal 81.9% | UO-31 renal 87.1% | TK-10 renal 108% | ACHN renal 100% | CAKI-1 renal 88.3% | A498 renal 95.7% | CCRF-CEM leukemia 88.8% | MOLT-4 leukemia 100%

S=c1[nH]c(=S)c2c(-c3ccccc3)c(-c3ccccc3)oc2[nH]1
inactive: SK-MEL-2 melanoma 99.6% | EKVX NSCLC 103% | SN12C renal 95.3% | UO-31 renal 81.6% | TK-10 renal 124% | ACHN renal 106% | CAKI-1 renal 101% | A498 renal 70.9% | CCRF-CEM leukemia 114% | MOLT-4 leukemia 101%

C/C(Cc1ccc(Cl)cc1)=C(\c1ccc(OCCCN(C)C)cc1)c1ccc(OC(=O)Cc2ccccc2)cc1
inactive: SK-MEL-2 melanoma 100% | EKVX NSCLC 101% | SN12C renal 105% | UO-31 renal 96% | TK-10 renal 98.4% | ACHN renal 107% | CAKI-1 renal 97% | A498 renal 113% | CCRF-CEM leukemia 83.6% | MOLT-4 leukemia 77.3%

Cc1cc2c(cc1C)N(C(=O)CCl)CC(=O)N2
active: ACHN renal -8.11% | CCRF-CEM leukemia -19.9%
inactive: SK-MEL-2 melanoma 63.2% | EKVX NSCLC 119% | SN12C renal 39.2% | UO-31 renal 78.3% | TK-10 renal 44.5% | CAKI-1 renal 103% | A498 renal 82.9% | MOLT-4 leukemia 17.1%

CCc1n(Cc2ccc3ccccc3n2)cc[n+]1Cc1ccc2ccccc2n1
active: SK-MEL-2 melanoma -27.3%
inactive: EKVX NSCLC 31.9% | SN12C renal 10.7% | UO-31 renal 89.5% | TK-10 renal 41.9% | ACHN renal 93.3% | CAKI-1 renal 98% | A498 renal 84.9% | CCRF-CEM leukemia 28.1% | MOLT-4 leukemia 28.6%

Cc1nc2c(c(=O)[nH]1)C(c1ccccc1)c1ccc3ccccc3c1O2 (stereo not given)
inactive: SK-MEL-2 melanoma 16.5% | EKVX NSCLC 60.5% | SN12C renal 44.6% | UO-31 renal 38.6% | TK-10 renal 74% | ACHN renal 39.8% | CAKI-1 renal 30% | A498 renal 20.6% | CCRF-CEM leukemia 13% | MOLT-4 leukemia 41%

O=C(Oc1ccc(CCl)cc1)c1ccccc1
active: SK-MEL-2 melanoma -71.4% | EKVX NSCLC -100% | SN12C renal -84.8% | UO-31 renal -92.6% | TK-10 renal -96.3% | ACHN renal -92.1% | CAKI-1 renal -96.3% | A498 renal -87.4% | CCRF-CEM leukemia -48.6% | MOLT-4 leukemia -49.7%

COc1ccc(N2CCN(C(=O)c3sc4nc(C)c(Br)c(C)c4c3N)CC2)cc1
inactive: SK-MEL-2 melanoma 85.1% | EKVX NSCLC 79.9% | SN12C renal 95.9% | UO-31 renal 59.4% | TK-10 renal 115% | ACHN renal 92.6% | CAKI-1 renal 82.6% | A498 renal 103% | CCRF-CEM leukemia 97.8% | MOLT-4 leukemia 93%

O=C1/C(=C/c2ccccn2)NC(=S)N1c1ccccc1Cl
active: CCRF-CEM leukemia 9.35%
inactive: SK-MEL-2 melanoma 119% | EKVX NSCLC 75% | SN12C renal 58.1% | UO-31 renal 36.4% | TK-10 renal 79.9% | ACHN renal 53.3% | CAKI-1 renal 66% | A498 renal 89.5% | MOLT-4 leukemia 33.4%

O=C1c2ccccc2C(=O)c2c1c(C(=O)NCc1ccccc1)c1ccccn21
inactive: SK-MEL-2 melanoma 87.8% | EKVX NSCLC 105% | SN12C renal 107% | UO-31 renal 89.8% | TK-10 renal 97.2% | ACHN renal 103% | CAKI-1 renal 91.7% | A498 renal 95.6% | CCRF-CEM leukemia 90.2% | MOLT-4 leukemia 96.3%

N#Cc1nc(-c2ccccc2)oc1S(=O)(=O)N1CCN(c2ccc(F)cc2)CC1
inactive: SK-MEL-2 melanoma 95.2% | EKVX NSCLC 118% | SN12C renal 79.4% | UO-31 renal 80.3% | TK-10 renal 44.1% | ACHN renal 53.8% | CAKI-1 renal 62.2% | A498 renal 110%
active: CCRF-CEM leukemia -31% | MOLT-4 leukemia -15.7%

CO[C@H]1CC(=O)n2c3ccccc3c3c4c(c5c6ccccc6n1c5c32)C(=O)NC4=O
inactive: SK-MEL-2 melanoma 70.5% | EKVX NSCLC 71.8% | SN12C renal 65.6% | UO-31 renal 71.3% | TK-10 renal 37.3% | ACHN renal 68.1% | CAKI-1 renal 58.1% | A498 renal 56.2% | CCRF-CEM leukemia 78.3% | MOLT-4 leukemia 74.9%

COc1ccc2[nH]cc(-c3nc(-c4c[nH]c5c(Cl)nccc45)cs3)c2c1
active: A498 renal -15.3%
inactive: SK-MEL-2 melanoma 59.3% | EKVX NSCLC 62.8% | SN12C renal 56.5% | UO-31 renal 32.4% | TK-10 renal 49.6% | ACHN renal 16.1% | CAKI-1 renal 61.6% | CCRF-CEM leukemia 24.7% | MOLT-4 leukemia 41.1%

COc1cccc(CNc2c3ccccc3nc3ccccc23)c1
active: A498 renal 3.65% | MOLT-4 leukemia 6.41%
inactive: SK-MEL-2 melanoma 67.9% | EKVX NSCLC 51.8% | SN12C renal 37.9% | UO-31 renal 27% | TK-10 renal 51.7% | ACHN renal 19.1% | CAKI-1 renal 35.7% | CCRF-CEM leukemia 30.2%

CC/C(Cc1ccccc1)=C(\c1ccc(OCCCN(C)C)cc1)c1ccc(OC(=O)NCc2ccccc2)cc1
inactive: SK-MEL-2 melanoma 97.5% | EKVX NSCLC 78% | SN12C renal 77.2% | UO-31 renal 61.5% | TK-10 renal 92.2% | ACHN renal 97.4% | CAKI-1 renal 93.6% | A498 renal 85.2% | CCRF-CEM leukemia 58.3% | MOLT-4 leukemia 45.4%

C=CC(=O)Nc1ccc(Nc2nccc(-c3ccc(N4CCCC4)c(C#N)c3)n2)cc1
active: SK-MEL-2 melanoma -0.218% | A498 renal -36.9% | MOLT-4 leukemia -8.84%
inactive: EKVX NSCLC 66.6% | SN12C renal 41.4% | UO-31 renal 21% | TK-10 renal 26.1% | ACHN renal 19.6% | CAKI-1 renal 18.7% | CCRF-CEM leukemia 16.7%

Fc1cccc(-c2ccc3c(c2)C2(CCNCC2)CN3)c1
inactive: SK-MEL-2 melanoma 102% | EKVX NSCLC 96.6% | SN12C renal 94.9% | UO-31 renal 88.2% | TK-10 renal 114% | ACHN renal 100% | CAKI-1 renal 96.1% | A498 renal 102% | CCRF-CEM leukemia 119% | MOLT-4 leukemia 91.7%

O=C(N/N=C\c1ccccc1S(=O)(=O)O)N/N=C/c1ccccc1S(=O)(=O)O
inactive: SK-MEL-2 melanoma 99.8% | EKVX NSCLC 102% | SN12C renal 102% | UO-31 renal 92.5% | TK-10 renal 100% | ACHN renal 98.7% | CAKI-1 renal 88.7% | A498 renal 101% | CCRF-CEM leukemia 102% | MOLT-4 leukemia 92.3%

COc1ccc(C#Cc2ccc(=O)oc2-c2cc(OC)c(OC)c(OC)c2)cc1O
inactive: SK-MEL-2 melanoma 61.6% | EKVX NSCLC 79.8% | SN12C renal 58% | UO-31 renal 37.9% | TK-10 renal 81.8% | ACHN renal 62% | CAKI-1 renal 22.8% | A498 renal 56.6% | CCRF-CEM leukemia 18.5% | MOLT-4 leukemia 15.1%

CCN1CCN(CC(=O)Nc2ccc(-c3cn4c(n3)sc3cc(Oc5ccnc(C(=O)NC)c5)ccc34)cc2)CC1
inactive: SK-MEL-2 melanoma 42.5% | EKVX NSCLC 100% | SN12C renal 85.9% | UO-31 renal 60.1% | TK-10 renal 89.5% | ACHN renal 73.2% | CAKI-1 renal 67.4% | A498 renal 81.8% | CCRF-CEM leukemia 44.9% | MOLT-4 leukemia 60.6%
